Of roughly 8,800 targets only a part is listed; those with a hit were picked by preference. About 0.5% of all pairs of compound and target were hits.
Legend:
Assay in all cases: log2 fold change, soluble protein after heating vs DMSO (PISA); higher = thermal stabilisation; K562 lysate, 10 uM; active = over 0.2 and 3.5 SD of the protein, either way, in both replicates (recomputed)
erlotinib = compound: C#Cc1cccc(Nc2ncnc3cc(OCCOC)c(OCCOC)cc23)c1 [erlotinib]
In short: (§1)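 Pellets of K562 cells were dounce-homogenised in PBS pH 7.4 with 1 mM MgCl2, and the crude extract was held at 1 mg/mL protein for a 30 min treatment with 10 μM compound. Aliquots were heated for 3 min over 48°C-58°C and pooled before NP-40 was added to 0.5% at 4°C. The supernatant from 21,000xg for 90 min was quantified by TMTpro 16plex LC-MS/MS with channel sums equalised. Values are reported from duplicates as log-two fold change in thermal stability relative to solvent controls.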

[1] = compound: C/C(=N\NC(=O)C1=CC(=CC=C1)S(=O)(=O)N2CCOCC2)/C3=C(C=CC(=C3)Cl)O
In short: as §1

[2] = compound: C1=CC(=CC=C1C2=NC3=C(N2)C=C(C=C3)C(=O)N)OC4=CC=C(C=C4)Cl
In short: as §1

[3] = compound: C1=CC2=C(C=CC(=C2)/C=C\3/C(=O)NC(=NCC4=CC=CS4)S3)N=C1
In short: as §1

[4] = compound: C1=CC=C(C=C1)C2=NC(=C(N2)C3=CC=NC=C3)C4=CC(=C(C=C4)Cl)O
In short: as §1

[5] = compound: C1=CC=C2C(=C1)C3=NNC4=CC=CC(=C43)C2=O
In short: as §1

[6] = compound: C1CCN(C1)C(=O)NC2=CC=CC(=C2)NC3=NC=C(C(=N3)NCCC4=CN=CN4)Br
In short: as §1

[7] = compound: C1CN(CCC1(CC2=CC=C(C=C2)Cl)N)C3=NC=NC4=C3C=CN4
In short: as §1

IRAK-1-4 Inhibitor I = compound: C1COCCN1CCN2C3=CC=CC=C3N=C2NC(=O)C4=CC(=CC=C4)[N+](=O)[O-] [IRAK-1-4 Inhibitor I]
In short: as §1

[8] = compound: CC(=O)c1cnc2ccc(-c3cc(Cl)c(O)c(Cl)c3)nc2c1N[C@H]1CC[C@H](CN(C)C)CC1
In short: as §1

ralimetinib = compound: CC(C)(C)Cn1c(N)nc2ccc(-c3[nH]c(C(C)(C)C)nc3-c3ccc(F)cc3)nc21 [ralimetinib]
In short: as §1

[9] = compound: CC(C)(O)CC(=O)NCCn1ccc2ncnc(Nc3ccc(Oc4cccc(C(F)(F)F)c4)c(Cl)c3)c21
In short: as §1

[10] = compound: CC(C)C1=C2N=C(C=C(N2N=C1)NCC3=CC=CC=C3)NCCCCCCN
In short: as §1

[11] = compound: CC1=C(C2=C(C=C1)C(=O)C3=CC=CC=C3N2CCCN)C
In short: as §1

[12] = compound: CC1=C(C=C(C=C1)NC(=O)C2=CC(=CC=C2)C(C)(C)C#N)NC3=CC4=C(C=C3)N=CN(C4=O)C
In short: as §1

[13] = compound: CC1=C(C=C(C=C1)NC(=O)C2=CC(=CC=C2)N(C)C)NC(=O)C3=CC=C(C=C3)O
In short: as §1

[14] = compound: CC1=CC=C(C=C1)SC2=C3C=C(SC3=CN=C2)C(=O)N
In short: as §1

[15] = compound: C1=CC2=NC=CN=C2C=C1/C=C/3\C(=O)NC(=O)S3
In short: as §1

ibrutinib = compound: C=CC(=O)N1CCC[C@@H](n2nc(-c3ccc(Oc4ccccc4)cc3)c3c(N)ncnc32)C1 [ibrutinib]
In short: as §1

[16] = compound: CC1=C(C(CC(=O)N1)C2=CC=C(C=C2)C(F)(F)F)C(=O)NC3=C(C=C4C(=C3)C=NN4)F
In short: as §1

Measured: log2 fold change

CACUL1 (UniProt Q86Y37)
inactive: erlotinib 0.232 | [1] -0.048 | [2] 0.087 | [3] 0.044 | [4] 0.027 | [5] 0.045 | [6] 0.042 | [7] 0.023 | IRAK-1-4 Inhibitor I 0.016 | [8] 0.164 | ralimetinib -0.023 | [9] 0.073 | [10] 0.027 | [11] -0.165 | [12] -0.126 | [13] 0.115 | [14] -0.09

CAMK2B (UniProt Q13554)
Sequence of UniProt Q13554 (Q13554 whole entry, looked up): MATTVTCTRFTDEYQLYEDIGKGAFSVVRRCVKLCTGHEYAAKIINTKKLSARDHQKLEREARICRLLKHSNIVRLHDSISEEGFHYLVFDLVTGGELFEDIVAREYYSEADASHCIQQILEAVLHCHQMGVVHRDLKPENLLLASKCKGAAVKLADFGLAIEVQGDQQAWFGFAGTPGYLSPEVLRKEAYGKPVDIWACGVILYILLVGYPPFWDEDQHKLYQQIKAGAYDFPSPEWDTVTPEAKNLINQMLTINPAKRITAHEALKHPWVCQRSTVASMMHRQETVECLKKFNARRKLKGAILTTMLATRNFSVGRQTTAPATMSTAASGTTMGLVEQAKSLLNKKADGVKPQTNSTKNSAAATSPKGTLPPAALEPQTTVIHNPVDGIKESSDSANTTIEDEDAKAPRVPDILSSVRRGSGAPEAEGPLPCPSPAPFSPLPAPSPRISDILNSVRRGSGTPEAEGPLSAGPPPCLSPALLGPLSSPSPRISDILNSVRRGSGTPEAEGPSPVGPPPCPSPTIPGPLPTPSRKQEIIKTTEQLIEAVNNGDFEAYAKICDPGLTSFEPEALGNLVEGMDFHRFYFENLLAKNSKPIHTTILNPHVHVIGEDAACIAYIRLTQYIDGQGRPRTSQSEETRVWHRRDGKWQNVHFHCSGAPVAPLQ
inactive: erlotinib 0.037 | [1] 0.086 | [2] -0.067 | [3] -0.039 | [15] -0.068 | [4] -0.069 | [6] 0.011 | [7] -0.034 | IRAK-1-4 Inhibitor I 0.087 | ibrutinib 0.092 | [8] 0.023 | ralimetinib 0.028 | [9] 0.045 | [10] 0.075 | [16] -0.035 | [11] -0.018 | [12] -0.005 | [13] 0.046 | [14] -0.032

CD80 (UniProt P33681)
Sequence of UniProt P33681 (P33681 whole entry, looked up): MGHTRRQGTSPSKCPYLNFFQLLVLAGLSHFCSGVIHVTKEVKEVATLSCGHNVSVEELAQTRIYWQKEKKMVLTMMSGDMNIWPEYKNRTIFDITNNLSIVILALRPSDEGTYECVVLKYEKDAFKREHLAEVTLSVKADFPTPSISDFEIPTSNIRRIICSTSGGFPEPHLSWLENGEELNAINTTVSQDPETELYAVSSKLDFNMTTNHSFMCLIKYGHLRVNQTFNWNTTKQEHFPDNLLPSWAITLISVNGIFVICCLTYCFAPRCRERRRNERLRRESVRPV
inactive: erlotinib -0.139 | [1] 0.041 | [2] 0.063 | [3] -0.013 | [4] -0.087 | [5] -0.02 | [6] 0.058 | [7] -0.029 | IRAK-1-4 Inhibitor I 0.096 | [8] 0.034 | ralimetinib 0.207 | [9] -0.051 | [10] -0.136 | [16] 0.106 | [11] -0.084 | [12] 0.043 | [13] -0.119 | [14] 0.014

C8orf37 (UniProt Q96NL8)
Sequence of UniProt Q96NL8 (Q96NL8 whole entry, looked up): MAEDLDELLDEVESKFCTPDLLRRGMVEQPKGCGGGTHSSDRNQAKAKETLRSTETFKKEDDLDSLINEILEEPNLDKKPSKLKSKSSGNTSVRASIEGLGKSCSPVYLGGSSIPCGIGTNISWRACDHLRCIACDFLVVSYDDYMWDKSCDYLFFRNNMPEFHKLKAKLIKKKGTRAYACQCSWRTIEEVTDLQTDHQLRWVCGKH
inactive: erlotinib -0.006 | [1] -0.174 | [2] 0.029 | [3] -0.064 | [15] 0.005 | [4] 0.001 | [5] 0.037 | [6] -0.067 | [7] 0.007 | IRAK-1-4 Inhibitor I -0.047 | ibrutinib 0.214 | [8] -0.037 | ralimetinib -0.004 | [9] 0.031 | [10] -0.038 | [11] -0.006 | [12] 0.089 | [13] 0.031 | [14] -0.089

ATF7IP2 (UniProt Q5U623)
Sequence of UniProt Q5U623 (Q5U623 whole entry, looked up): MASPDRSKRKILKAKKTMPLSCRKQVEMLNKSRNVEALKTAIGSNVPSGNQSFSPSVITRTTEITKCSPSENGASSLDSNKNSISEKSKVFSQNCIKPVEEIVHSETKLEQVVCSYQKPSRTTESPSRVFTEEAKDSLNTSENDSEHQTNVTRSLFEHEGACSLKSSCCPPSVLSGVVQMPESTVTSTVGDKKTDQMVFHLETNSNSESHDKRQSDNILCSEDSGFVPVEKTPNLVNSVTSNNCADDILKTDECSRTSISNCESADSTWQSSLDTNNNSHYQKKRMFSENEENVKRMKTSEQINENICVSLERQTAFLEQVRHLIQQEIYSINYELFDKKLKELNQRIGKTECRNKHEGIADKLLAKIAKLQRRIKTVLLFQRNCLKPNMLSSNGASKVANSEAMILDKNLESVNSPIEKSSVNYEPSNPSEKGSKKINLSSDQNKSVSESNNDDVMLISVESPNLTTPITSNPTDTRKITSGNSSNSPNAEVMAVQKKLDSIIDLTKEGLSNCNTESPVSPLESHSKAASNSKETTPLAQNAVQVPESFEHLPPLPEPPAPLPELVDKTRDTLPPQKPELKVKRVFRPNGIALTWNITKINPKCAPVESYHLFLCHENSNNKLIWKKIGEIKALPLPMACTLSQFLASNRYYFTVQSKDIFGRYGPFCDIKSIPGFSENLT
inactive: erlotinib 0.012 | [1] -0.034 | [2] 0.086 | [3] 0.026 | [15] -0.069 | [4] -0.027 | [5] -0.132 | IRAK-1-4 Inhibitor I 0.027 | ibrutinib 0.054 | [8] -0.03 | ralimetinib 0.045 | [9] -0.201 | [10] 0.058 | [16] -0.056 | [12] 0.097 | [13] -0.04 | [14] -0.088

AUH (UniProt Q13825)
inactive: erlotinib 0.003 | [1] -0.031 | [2] 0.083 | [3] -0.042 | [15] 0.111 | [4] 0.027 | [5] -0.035 | [6] 0.026 | [7] -0.045 | IRAK-1-4 Inhibitor I -0.008 | ibrutinib 0.024 | [8] 0.103 | ralimetinib -0.161 | [9] -0.003 | [10] 0.011 | [11] -0.304 | [12] 0.015 | [13] -0.132 | [14] -0.058

CEP41 (UniProt Q9BYV8)
inactive: erlotinib -0.068 | [1] -0.125 | [2] 0.006 | [3] -0.007 | [15] 0.016 | [5] 0.019 | [6] -0.035 | [7] 0.03 | ibrutinib 0.014 | [8] 0.045 | [10] 0.021 | [16] -0.025 | [11] 0.095 | [12] 0.011 | [14] -0.031

CDK5RAP1 (UniProt Q96SZ6)
inactive: erlotinib -0.059 | [1] 0.007 | [2] -0.029 | [3] 0.005 | [4] 0.043 | [5] 0.016 | [6] -0.016 | [7] 0.041 | IRAK-1-4 Inhibitor I -0.018 | ibrutinib -0.369 | ralimetinib -0.018 | [9] -0.062 | [10] 0.122 | [16] -0.002 | [11] -0.027 | [12] -0.001 | [13] 0.045
active: [15] -0.392

BCORL1 isoform 3 (UniProt Q5H9F3)
inactive: erlotinib 0.002 | [1] -0.015 | [2] 0.15 | [3] -0.117 | [4] 0.004 | [5] -0.115 | [6] -0.114 | [7] -0.005 | ralimetinib -0.07 | [9] 0.075 | [10] 0.074 | [11] 0.001 | [12] -0.321 | [13] -0.01

C3orf33 (UniProt Q6P1S2)
Sequence of UniProt Q6P1S2 (Q6P1S2 whole entry, looked up): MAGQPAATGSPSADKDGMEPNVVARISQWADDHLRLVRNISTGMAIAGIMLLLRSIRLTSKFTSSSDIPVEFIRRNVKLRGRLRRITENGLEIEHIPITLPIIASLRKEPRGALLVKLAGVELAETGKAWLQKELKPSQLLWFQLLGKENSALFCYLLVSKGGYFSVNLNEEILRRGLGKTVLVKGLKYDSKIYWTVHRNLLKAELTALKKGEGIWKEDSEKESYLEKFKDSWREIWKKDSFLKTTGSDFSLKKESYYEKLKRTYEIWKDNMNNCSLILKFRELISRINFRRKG
inactive: erlotinib 0.195 | [1] -0.205 | [2] 0.209 | [3] -0.124 | [15] 0.068 | [4] 0.032 | [5] 0.123 | IRAK-1-4 Inhibitor I -0.281 | ibrutinib -0.045 | [8] -0.084 | ralimetinib 0.17 | [9] 0.012 | [10] -0.001 | [16] 0.046 | [11] -0.031 | [12] 0.117 | [13] -0.205 | [14] 0.008

BTK isoform 2 (UniProt Q06187)
Sequence of UniProt Q06187 (Q06187 whole entry, looked up): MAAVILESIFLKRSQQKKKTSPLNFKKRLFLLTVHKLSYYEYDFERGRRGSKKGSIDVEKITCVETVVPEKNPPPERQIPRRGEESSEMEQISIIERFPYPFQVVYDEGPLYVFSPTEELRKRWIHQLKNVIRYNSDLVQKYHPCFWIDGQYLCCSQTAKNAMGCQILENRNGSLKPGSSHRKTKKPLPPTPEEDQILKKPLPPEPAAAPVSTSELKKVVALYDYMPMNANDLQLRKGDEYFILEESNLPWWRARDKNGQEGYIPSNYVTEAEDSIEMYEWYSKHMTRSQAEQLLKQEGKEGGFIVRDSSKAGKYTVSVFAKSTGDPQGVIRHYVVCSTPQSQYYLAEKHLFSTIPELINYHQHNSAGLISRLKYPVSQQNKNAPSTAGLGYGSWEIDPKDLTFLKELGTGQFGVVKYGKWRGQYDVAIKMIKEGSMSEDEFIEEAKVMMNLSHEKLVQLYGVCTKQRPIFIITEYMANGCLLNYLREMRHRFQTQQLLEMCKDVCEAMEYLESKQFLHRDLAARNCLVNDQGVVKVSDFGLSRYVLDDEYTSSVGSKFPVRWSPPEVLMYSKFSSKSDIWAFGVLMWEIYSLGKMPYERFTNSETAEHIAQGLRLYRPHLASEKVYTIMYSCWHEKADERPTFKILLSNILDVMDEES
inactive: erlotinib 0.002 | [1] 0.017 | [2] -0.046 | [3] 0.031 | [15] 0.025 | [4] -0.005 | [5] -0.05 | [6] 0.077 | [7] -0.052 | IRAK-1-4 Inhibitor I -0.017 | [8] 0.012 | ralimetinib 0.014 | [9] 0.02 | [10] -0.01 | [16] 0.005 | [11] -0.032 | [12] 0.055 | [13] 0.042 | [14] -0.011

CCP110 (UniProt O43303)
Sequence of UniProt O43303 (O43303 whole entry, looked up): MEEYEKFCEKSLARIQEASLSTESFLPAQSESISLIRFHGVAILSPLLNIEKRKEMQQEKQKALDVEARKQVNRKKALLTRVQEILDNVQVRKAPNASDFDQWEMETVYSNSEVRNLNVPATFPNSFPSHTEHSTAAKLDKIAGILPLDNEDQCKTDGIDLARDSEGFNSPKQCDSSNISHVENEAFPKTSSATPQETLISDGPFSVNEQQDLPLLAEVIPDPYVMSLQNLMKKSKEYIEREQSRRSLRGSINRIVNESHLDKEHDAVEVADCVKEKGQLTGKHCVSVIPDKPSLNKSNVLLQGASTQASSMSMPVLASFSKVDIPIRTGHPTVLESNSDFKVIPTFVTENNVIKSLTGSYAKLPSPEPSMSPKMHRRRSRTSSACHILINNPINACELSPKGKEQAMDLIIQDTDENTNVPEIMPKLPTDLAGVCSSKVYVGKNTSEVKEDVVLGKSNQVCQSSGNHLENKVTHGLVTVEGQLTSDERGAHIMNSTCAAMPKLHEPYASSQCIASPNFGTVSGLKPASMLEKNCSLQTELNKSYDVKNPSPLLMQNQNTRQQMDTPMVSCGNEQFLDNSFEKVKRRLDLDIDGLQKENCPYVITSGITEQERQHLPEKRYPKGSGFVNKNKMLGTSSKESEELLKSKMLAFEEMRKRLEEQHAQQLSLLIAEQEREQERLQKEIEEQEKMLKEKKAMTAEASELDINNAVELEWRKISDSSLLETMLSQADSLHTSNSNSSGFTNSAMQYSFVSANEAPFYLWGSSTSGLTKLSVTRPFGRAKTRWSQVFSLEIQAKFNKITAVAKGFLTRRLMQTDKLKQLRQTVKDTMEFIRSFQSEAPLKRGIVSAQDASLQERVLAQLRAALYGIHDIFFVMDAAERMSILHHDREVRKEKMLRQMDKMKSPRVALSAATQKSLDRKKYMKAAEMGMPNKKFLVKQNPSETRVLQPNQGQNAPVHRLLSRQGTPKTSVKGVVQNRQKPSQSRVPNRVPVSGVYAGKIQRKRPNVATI
inactive: erlotinib 0.081 | [2] 0.046 | [3] -0.022 | [15] 0.03 | [4] -0.088 | [5] -0.047 | [6] -0.051 | [7] 0.051 | IRAK-1-4 Inhibitor I 0.075 | ibrutinib -0.008 | ralimetinib 0.082 | [9] 0.001 | [10] 0.054 | [11] -0.186 | [12] 0.01 | [13] 0.113
active: [1] -0.436

CDK17 isoform 2 (UniProt Q00537)
inactive: erlotinib -0.156 | [1] -0.007 | [2] 0.173 | [3] 0.099 | [15] -0.114 | [4] 0.005 | [5] 0.046 | [6] 0.124 | [7] 0.068 | IRAK-1-4 Inhibitor I 0.055 | ibrutinib -0.029 | ralimetinib -0.019 | [9] -0.003 | [10] -0.037 | [16] -0.162 | [11] -0.08 | [12] 0.029 | [13] 0.057

CDK11B (UniProt P21127)
active: [8] 0.438
inactive: erlotinib 0.01 | [1] 0.025 | [2] -0.029 | [3] 0.008 | [15] -0.018 | [4] 0.017 | [5] -0.049 | [6] -0.016 | [7] -0.003 | IRAK-1-4 Inhibitor I -0.021 | ibrutinib -0.008 | ralimetinib 0.028 | [9] 0.034 | [10] 0.01 | [16] -0.027 | [11] -0.011 | [12] 0 | [13] 0.01 | [14] 0.003

CDCA8 (UniProt Q53HL2)
inactive: erlotinib 0.112 | [1] 0.054 | [2] 0.009 | [3] -0.071 | [15] -0.12 | [5] -0.246 | [6] -0.01 | [7] -0.054 | ibrutinib 0.047 | [10] -0.082 | [16] 0.038 | [11] 0.011

BTRC (UniProt Q9Y297)
inactive: erlotinib 0.002 | [1] 0.085 | [2] -0.078 | [3] 0.001 | [15] 0 | [4] -0.007 | [5] 0.029 | [6] -0.138 | [7] -0.028 | IRAK-1-4 Inhibitor I 0.018 | ibrutinib 0.026 | [8] 0.012 | ralimetinib 0.068 | [9] -0.033 | [10] 0.045 | [16] 0.015 | [13] 0.075 | [14] -0.002

C18orf25 isoform 2 (UniProt Q96B23)
Sequence of UniProt Q96B23 (Q96B23 whole entry, looked up): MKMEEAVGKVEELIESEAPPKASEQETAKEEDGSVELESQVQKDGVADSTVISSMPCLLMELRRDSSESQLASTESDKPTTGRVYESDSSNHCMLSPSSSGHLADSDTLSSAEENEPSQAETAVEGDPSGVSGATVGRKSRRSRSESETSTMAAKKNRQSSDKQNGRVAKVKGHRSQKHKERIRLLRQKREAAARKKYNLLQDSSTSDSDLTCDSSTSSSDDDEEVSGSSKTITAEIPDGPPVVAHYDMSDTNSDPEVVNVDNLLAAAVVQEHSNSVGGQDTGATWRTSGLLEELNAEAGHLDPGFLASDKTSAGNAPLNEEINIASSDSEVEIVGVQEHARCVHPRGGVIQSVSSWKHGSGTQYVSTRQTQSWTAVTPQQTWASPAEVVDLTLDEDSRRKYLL
inactive: erlotinib 0.031 | [1] 0.098 | [2] -0.059 | [3] -0.002 | [15] 0.185 | [4] 0.055 | [5] -0.011 | [6] -0.01 | [7] -0.063 | IRAK-1-4 Inhibitor I 0.003 | ibrutinib 0.126 | [8] 0.1 | ralimetinib -0.065 | [9] -0.027 | [10] -0.013 | [16] -0.088 | [11] 0.015 | [13] -0.017 | [14] -0.076

BRAF (UniProt P15056)
Sequence of UniProt P15056 (P15056 whole entry, looked up): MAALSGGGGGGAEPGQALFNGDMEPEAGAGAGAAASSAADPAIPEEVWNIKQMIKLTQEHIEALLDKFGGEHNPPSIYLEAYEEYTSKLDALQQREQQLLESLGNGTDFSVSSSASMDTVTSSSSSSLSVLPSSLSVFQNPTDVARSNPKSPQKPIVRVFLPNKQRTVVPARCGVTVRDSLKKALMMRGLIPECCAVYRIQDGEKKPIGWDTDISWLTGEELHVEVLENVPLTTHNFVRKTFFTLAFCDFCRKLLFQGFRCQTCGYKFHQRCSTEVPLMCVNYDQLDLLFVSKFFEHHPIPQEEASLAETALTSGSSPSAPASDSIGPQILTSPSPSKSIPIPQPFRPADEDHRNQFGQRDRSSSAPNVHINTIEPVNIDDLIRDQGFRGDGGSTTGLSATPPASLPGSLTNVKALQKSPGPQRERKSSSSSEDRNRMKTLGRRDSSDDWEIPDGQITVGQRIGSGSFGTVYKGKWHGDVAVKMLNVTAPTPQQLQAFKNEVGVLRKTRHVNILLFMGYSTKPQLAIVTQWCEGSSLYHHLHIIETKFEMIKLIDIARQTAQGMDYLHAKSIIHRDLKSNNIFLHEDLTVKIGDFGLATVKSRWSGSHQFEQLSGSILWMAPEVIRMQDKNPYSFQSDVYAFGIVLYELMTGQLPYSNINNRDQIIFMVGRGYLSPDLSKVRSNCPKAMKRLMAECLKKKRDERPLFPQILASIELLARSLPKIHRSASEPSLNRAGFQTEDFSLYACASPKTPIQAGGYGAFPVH
inactive: erlotinib -0.05 | [1] -0.101 | [2] -0.04 | [3] 0.013 | [15] -0.008 | [5] 0 | [6] -0.007 | [7] 0.027 | IRAK-1-4 Inhibitor I -0.005 | ibrutinib 0.29 | ralimetinib 0.008 | [10] 0.032 | [16] 0.004 | [11] -0.111 | [14] -0.021
active: [12] 0.65

— the supplement of paper PMC10849652
